In PubChem BioAssay (NCATS):
Results filed as inconclusive are left out. A call without a number means that no potency is given here. Calls of active or inactive are those of the source. Unless noted, calls come from the whole dose curve; as a rule, active = well fitted curve in the direction sought with a large enough effect; inconclusive = small, poorly fitted or top-dose-only effect, or another doubt; inactive = no such curve, though single readings can be large; an effect the other way counts as inactive or inconclusive.

Legend:
[1] = Nrf2 qHTS screen for inhibitors: Validation (AID 493153; active = well fitted inhibition curve with a large enough effect in the main read-out, with a control signal flat, not every such curve was filed as active; note: potency is the fitted concentration of half-maximal effect); conditions: Potency: luciferase luminescence; viability change: measured here: cytotoxicity max response
Procedure, shortened: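 Concentration-response test in A549 ARE_Fluc reporter cells (5% FBS OPTI-MEM), compound exposure 18-24 h at 37°C, 5% CO2. Cell viability measured first by CellTiter-Fluor fluorescence; ARE-driven luciferase luminescence then measured as Nrf2 activity.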

[2] = Validation screen for small molecules that induce DNA re-replication in SW480 colon adenocarcinoma cells (AID 504364)
Procedure, shortened: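 Read-out: total Hoechst intensity of nuclei by fluorescence scanning imager; hits raise the fraction of nuclei with elevated DNA content. Cells received compound for 48 hr at 37 C before a 40 min stain.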

[3] = biological target: Peptidyl-prolyl cis-trans isomerase NIMA-interacting 1 (Homo sapiens) (UniProt Q13526); assay: qHTS Validation Assay to Find Inhibitors of Pin1 (AID 504536; active = well fitted inhibition curve with a large enough effect in the polarisation, with a control signal flat, not every such curve was filed as active; the % refers to the polarisation)
Procedure, shortened: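 Fluorescence polarization competition: compounds (titration) displace HiFluor-488-labeled Pin1-1b peptide from Pin1 (0.3 uM final) in pH 7.5 HEPES buffer with DTT, 10 min at room temperature; %Activity normalized to no-enzyme wells, curves fitted.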

[4] = biological target: Phosphoglycerate kinase, glycosomal (Trypanosoma brucei brucei) (UniProt P07378); assay: qHTS Validation Assay to Find Inhibitors of Phosphoglycerate Kinase (AID 504547)
Procedure, shortened: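 Compounds are pinned into the substrate/PGK mixture, and GAPDH (100nM final) is added to start the reaction by producing 1,3-BPG. After 60 minutes at room temperature, Kinase-Glo Plus is added and luminescence is measured 10 minutes later.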

[5] = biological target: phosphoglycerate mutase (Leishmania major) (UniProt Q4Q090); assay: qHTS Validation Assay to Find Inhibitors of Phosphoglycerate Mutase (AID 504548); conditions: Potency: inhibition qHTS; note: series mostly up to about 58 µM
Procedure, shortened: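 Lm PGAM 1.25nM final; 100 mM TEA pH 7.6, 5 mM MgCl2, 0.01% Tween-20; 45 min RT; Kinase-GloPlus, 10 min; end-point luminescence. Enzyme-free wells as negative controls.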

[6] = biological target: Ubiquitin carboxyl-terminal hydrolase 1 (Homo sapiens) (UniProt O94782); assay: Inhibitors of USP1/UAF1: Pilot qHTS (AID 504865); note: nearly all actives have a fitted effect of over 35% in size; note: potency is the fitted concentration of half-maximal effect
Procedure, shortened: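 USP1/UAF1 complex (1nM) preincubated with compound 15 min at room temperature, then Ub-Rho substrate (150nM final) added. Fluorescence read kinetically at 480/540 nm, 6 reads every 60 seconds. Buffer: 50mM HEPES pH 7.8, 0.5mM EDTA, 0.1 mg/ml BSA, 1mM TCEP, 0.01% Tween-20.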

[7] = qHTS for Inhibitors of ATXN expression: Validation of Cytotoxic Assay (AID 588349)
Procedure, shortened: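 Cytotoxicity counter-screen: HEK293 cells exposed to compound titrations, 72 hr, 37 degrees C. Read-out is intracellular ATP (CellTiter Glo luminescence) as a viability measure.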

[8] = qHTS for Inhibitors of ATXN expression: Validation (AID 588378); note: series mostly up to about 57 µM; nearly all actives have a fitted effect of over 75% in size
Procedure, shortened: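 Luminescence from an ATXN2-FFLuc reporter in HEK293 cells served as read-out after 24 h compound treatment at 37 degrees C; CellTiter-Fluor fluorescence was recorded first to assess viability.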

[9] = biological target: Galactokinase (Homo sapiens) (UniProt P51570); assay: qHTS Validation Assay for Inhibitors of Human Galactokinase (GALK) (AID 493189)
Procedure, shortened: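 GALK (5 nM) with 35 uM ATP and 100 uM galactose in HEPES pH8.0, MgCl2, NaCl, DTT, BSA; 1 h at room temperature. Residual ATP read by Kinase-Glo Plus luminescence after 10 min.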

[10] = biological target: DNA dC->dU-editing enzyme APOBEC-3G (Homo sapiens) (UniProt Q9HC16); assay: qHTS for inhibitors of Vif-A3G interactions: Validation (AID 588379)
Procedure, shortened: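 Yellow fluorescence (Ex 488, Em 500-530) of Vif-coexpressing HeLa A3G-eYFP cells, scanned by Acumen cytometer, reports blocked A3G degradation. Cells plated at 700/well overnight at 37 deg C before compound addition, then a further overnight compound incubation at 37 deg C.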

[11] = qHTS for Inhibitors of Cell Surface uPA Generation: Validation Assay (AID 493164);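 note: RAW 264.7 macrophage cells exposed to compound for 18 h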
Procedure, shortened: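 Compounds are titrated over seven points (2.45 nM–38.3 uM final) onto pre-plated RAW 264.7 cells and incubated for 18 h. Retained intracellular ATP, measured with ATP-Lite, indicates blocked lethal factor entry.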

Sequence of Ubiquitin carboxyl-terminal hydrolase 1 (Homo sapiens) (O94782 whole entry, looked up): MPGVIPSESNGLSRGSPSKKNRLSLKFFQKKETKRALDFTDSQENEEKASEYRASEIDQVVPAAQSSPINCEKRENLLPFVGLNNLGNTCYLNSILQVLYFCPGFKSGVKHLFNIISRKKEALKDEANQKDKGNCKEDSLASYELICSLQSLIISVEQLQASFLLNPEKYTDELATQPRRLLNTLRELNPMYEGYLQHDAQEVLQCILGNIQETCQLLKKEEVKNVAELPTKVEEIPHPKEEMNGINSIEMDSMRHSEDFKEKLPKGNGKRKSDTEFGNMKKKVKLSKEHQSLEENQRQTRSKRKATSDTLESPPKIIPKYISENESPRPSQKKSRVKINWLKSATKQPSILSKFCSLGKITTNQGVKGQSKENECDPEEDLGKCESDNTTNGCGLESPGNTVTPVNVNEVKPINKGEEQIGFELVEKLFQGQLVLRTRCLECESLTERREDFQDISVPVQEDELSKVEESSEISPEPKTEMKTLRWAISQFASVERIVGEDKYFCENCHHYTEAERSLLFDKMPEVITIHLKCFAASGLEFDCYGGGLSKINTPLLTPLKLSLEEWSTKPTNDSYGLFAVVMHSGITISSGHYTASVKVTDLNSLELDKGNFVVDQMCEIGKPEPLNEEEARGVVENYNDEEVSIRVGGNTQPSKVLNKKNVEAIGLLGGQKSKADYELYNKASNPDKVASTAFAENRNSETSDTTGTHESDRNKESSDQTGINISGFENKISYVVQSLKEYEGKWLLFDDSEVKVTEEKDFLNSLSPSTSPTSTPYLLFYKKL
Sequence of phosphoglycerate mutase (Leishmania major) (Q4Q090 1-553): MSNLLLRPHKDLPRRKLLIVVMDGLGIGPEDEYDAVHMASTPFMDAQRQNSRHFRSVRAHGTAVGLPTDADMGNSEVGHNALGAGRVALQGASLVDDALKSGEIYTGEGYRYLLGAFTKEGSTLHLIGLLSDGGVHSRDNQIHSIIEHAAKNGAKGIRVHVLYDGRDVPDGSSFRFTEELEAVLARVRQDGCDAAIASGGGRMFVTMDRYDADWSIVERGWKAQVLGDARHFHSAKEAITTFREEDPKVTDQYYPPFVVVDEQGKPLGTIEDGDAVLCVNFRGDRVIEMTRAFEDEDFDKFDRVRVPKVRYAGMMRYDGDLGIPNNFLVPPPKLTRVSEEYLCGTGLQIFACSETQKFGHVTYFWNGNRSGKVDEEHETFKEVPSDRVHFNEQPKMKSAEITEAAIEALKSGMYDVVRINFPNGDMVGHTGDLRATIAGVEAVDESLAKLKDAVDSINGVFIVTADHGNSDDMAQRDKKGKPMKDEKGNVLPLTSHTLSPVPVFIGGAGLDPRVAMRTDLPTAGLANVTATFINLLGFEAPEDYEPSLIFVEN
Sequence of DNA dC->dU-editing enzyme APOBEC-3G (Homo sapiens) (Q9HC16 whole entry, looked up): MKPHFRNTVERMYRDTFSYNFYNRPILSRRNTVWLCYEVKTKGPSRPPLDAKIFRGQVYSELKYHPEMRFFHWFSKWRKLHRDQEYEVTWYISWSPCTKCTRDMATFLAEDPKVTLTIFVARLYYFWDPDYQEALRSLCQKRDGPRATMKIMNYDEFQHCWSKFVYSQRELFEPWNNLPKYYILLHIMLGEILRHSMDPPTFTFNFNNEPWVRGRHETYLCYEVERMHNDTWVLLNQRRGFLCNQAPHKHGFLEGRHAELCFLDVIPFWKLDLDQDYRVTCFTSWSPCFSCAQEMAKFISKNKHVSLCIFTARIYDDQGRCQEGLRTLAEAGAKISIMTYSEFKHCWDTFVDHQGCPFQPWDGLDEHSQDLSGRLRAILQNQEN
Sequence of Phosphoglycerate kinase, glycosomal (Trypanosoma brucei brucei) (P07378 whole entry, looked up): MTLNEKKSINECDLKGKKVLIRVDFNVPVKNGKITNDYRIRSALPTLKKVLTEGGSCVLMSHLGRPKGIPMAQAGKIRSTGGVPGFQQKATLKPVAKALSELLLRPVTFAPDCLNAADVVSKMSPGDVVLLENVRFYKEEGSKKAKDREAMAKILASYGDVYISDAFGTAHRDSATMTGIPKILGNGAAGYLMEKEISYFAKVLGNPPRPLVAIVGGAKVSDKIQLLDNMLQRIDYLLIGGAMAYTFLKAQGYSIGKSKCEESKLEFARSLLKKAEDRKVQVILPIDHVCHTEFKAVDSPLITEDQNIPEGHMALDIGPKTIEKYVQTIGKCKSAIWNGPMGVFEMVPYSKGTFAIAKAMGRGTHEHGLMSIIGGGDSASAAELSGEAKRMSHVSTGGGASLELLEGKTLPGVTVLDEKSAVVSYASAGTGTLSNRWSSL
Sequence of Peptidyl-prolyl cis-trans isomerase NIMA-interacting 1 (Homo sapiens) (Q13526 whole entry, looked up): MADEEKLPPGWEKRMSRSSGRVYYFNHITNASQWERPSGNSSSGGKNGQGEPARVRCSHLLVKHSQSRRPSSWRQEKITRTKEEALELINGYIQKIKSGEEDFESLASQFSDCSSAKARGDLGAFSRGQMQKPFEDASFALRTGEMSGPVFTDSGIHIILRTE
Sequence of Galactokinase (Homo sapiens) (P51570 whole entry, looked up): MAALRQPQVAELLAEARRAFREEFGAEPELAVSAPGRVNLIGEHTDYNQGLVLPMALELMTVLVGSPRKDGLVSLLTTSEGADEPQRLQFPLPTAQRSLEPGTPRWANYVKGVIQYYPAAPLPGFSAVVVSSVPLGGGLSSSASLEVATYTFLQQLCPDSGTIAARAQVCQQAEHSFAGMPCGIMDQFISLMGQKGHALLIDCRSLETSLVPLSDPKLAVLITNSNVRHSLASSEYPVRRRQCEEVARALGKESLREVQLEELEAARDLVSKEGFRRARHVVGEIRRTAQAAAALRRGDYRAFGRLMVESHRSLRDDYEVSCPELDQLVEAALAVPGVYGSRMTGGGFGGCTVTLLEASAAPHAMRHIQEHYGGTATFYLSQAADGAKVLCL

Compound	Potency [1]	viability change [1] [%]	Potency [2]	Potency [3]	Potency [4]	Potency [5]	Potency [6]	Potency [7]	Potency [8]	Potency [9]	Potency [10]	outcome [11]
[Li+]	inactive	6.42	inactive	inactive	inactive	inactive	inactive	inactive	inactive			
CC[N+](CC)(CC)CC(=O)Nc1c(C)cccc1C	inactive	-3.66	inactive	inactive	inactive	inactive	inactive		inactive	inactive	inactive	
CC(N)=NCCCC[C@@H](N)C(=O)O	inactive	-0.552	inactive	inactive	inactive	inactive	inactive	inactive	inactive	inactive		
COc1ccccc1N1CCN(CCCNc2c(C)c(=O)n(C)c(=O)n2C)CC1	inactive	3.58	inactive	inactive	inactive	inactive	inactive	inactive	inactive	inactive		
O=C1C2C=CC=CC2=NC(=S)N1CCN1CCC(=C(c2ccc(F)cc2)c2ccc(F)cc2)CC1 (centres undefined)	inactive	6.28	inactive	inactive		inactive	inactive	inactive	inactive	inactive		
Oc1cc2c(cc1O)C(c1ccccc1)CNCC2 (centres undefined)	inactive	-2.55	inactive	inactive	inactive	inactive	inactive	inactive	inactive	inactive		
C#CC(N)CCC(=O)O (centres undefined)	inactive	2.08	inactive	inactive	inactive	inactive	inactive		inactive			
CC(N)=O	inactive	1.69	inactive			inactive	inactive	inactive	inactive	inactive		
O=C1OC(=O)C2C3CCC(O3)C12 (centres undefined)	inactive	-3.78	inactive	inactive	inactive	inactive	inactive	inactive	inactive	inactive	inactive	
CC1CCN(CC[C@H]2CCCN2S(=O)(=O)c2cccc(O)c2)CC1	inactive	8.25	inactive	inactive	inactive	inactive	inactive	inactive	inactive		inactive	
NC(N)=NC(N)=Nc1ccccc1	inactive	-4.42	inactive	inactive	inactive	inactive	inactive	inactive	inactive		inactive	
CC(C)(C)NCC(O)COc1cccc2[nH]c(=O)[nH]c12 (centres undefined)	inactive	-1.12	inactive	inactive		inactive	inactive	inactive	inactive	inactive		
NC(C(=O)N[C@@H]1C(=O)N2C(C(=O)O)=C(Cl)CS[C@H]12)c1ccccc1 (some centres undefined)	inactive	1.5	inactive	inactive	inactive	inactive	inactive	inactive	inactive	inactive		
Nc1ncnc2c1nc(Br)n2C1OC2COP(=O)(O)O[C@@H]2C1O (some centres undefined)	inactive	1.09		inactive	inactive		inactive		inactive			inactive
C[C@]12C=CC(=O)C=C1CC[C@@H]1C2=CC[C@]2(C)[C@@H](C(=O)CN3CCN(c4cc(N5CCCC5)nc(N5CCCC5)n4)CC3)CC[C@@H]12	inactive	-17.1		inactive	inactive	inactive		inactive	inactive			inactive
CCOC(=O)C12CC1/C(=N/O)c1ccccc1O2 (centres undefined)	inactive	1.91	inactive	inactive	inactive	inactive	inactive		inactive	inactive		
CN1CC(O)C(O)C(O)C1CO (centres undefined)	inactive	2.46		inactive		inactive	inactive		inactive			inactive
CC(C)(C)c1ccc(/C=C/C(=O)Nc2ccc3c(c2)OCCO3)cc1	10.3 µM (active)	-12.9		inactive	inactive	inactive						
c1ccc(CN2CCC3(CCCc4ccccc43)CC2)cc1	inactive	-10.2	inactive	inactive	inactive	inactive	inactive			inactive		
COc1ccc(NC(=O)c2ccc(-c3ccc(-c4noc(C)n4)cc3C)cc2)cc1N1CCN(C)CC1	inactive	-8.26	inactive	inactive	inactive		inactive			inactive		
COc1ccccc1N1CCN(CCCCNC(=O)c2ccc3ccccc3c2)CC1	inactive	4.82	inactive	inactive	inactive	inactive	inactive	inactive		inactive		
CC(C)NCC(O)COc1ccc(CC(N)=O)cc1 (centres undefined)	inactive	0.809	inactive	inactive	inactive	inactive	inactive	inactive	inactive	inactive		
N[C@H](C(=O)O)[C@H](O)C(=O)O	inactive	7.86	inactive		inactive		inactive	inactive	inactive	inactive	inactive	
CCCCCCCCCCCCCCC[C@H](O)[C@H](N)CO	inactive	2.23	inactive	inactive			79.4 µM (active)	inactive		inactive		
CCCn1c(=O)c(C)cn2nc(N)nc12	inactive	-13		inactive		inactive	inactive	inactive	inactive		inactive	inactive
